For orientation: Inhibition means the relative decrease from the control value, in per cent.

Results with a measured potency or affinity are listed apart.

The assay relates to Cryptococcus neoformans. To be noted: Concentration 32 ug.mL-1; ASSAY_TEST Inhibition of Fungal Growth; detection method Resazurin; Absorption (OD600-OD570); plate type 384well; NBS; CORNING #3640. A general note: The colour change of resazurin is a common sign of viable cells or microbes.
Regarding `COc1ccc(C)cc1NC(=O)Cn1nc2ccc(SC(C)(C)C)nn2c1=O`, the Inhibition was -12.69%.

As for `O=S(=O)(c1ccc2nncn2c1)N(Cc1cccc(Cl)c1)c1ccc2c(c1)OCO2`, the Inhibition is recorded as -13.77%.

For `COc1cccc(-n2ccn3c(SCC(=O)c4ccc(C)cc4C)nnc3c2=O)c1`, the Inhibition is recorded as -10.37%.

As for `Cc1cccc(Oc2nccn3c(=O)n(CC(=O)N4CCN(c5ccccc5F)CC4)nc23)c1C`, the Inhibition is listed as -17.84%.

For `CCCc1ccc(S(=O)(=O)Nc2ccc3nncn3n2)cc1`, the Inhibition is reported as -5.43%.

For the compound `CSc1ccc(-c2noc(Cn3nc4ccc(-c5ccccc5)nn4c3=O)n2)cc1`, the Inhibition is -6.64%.

With `Cc1ccc(Cn2c(=O)c3ccc(C(=O)NC4CCCC4)cc3n3c(=O)n(CC#N)nc23)cc1`, the Inhibition is -4.65%.

As to `CC(C)CCn1c(=O)c2sccc2n2c(=O)n(Cc3ccccc3Cl)nc12`, the Inhibition is -23.98%.

For `CCOc1ccc(C(=O)CSc2nnc3c(=O)n(-c4cccc(OC)c4)ccn23)cc1`, the Inhibition is -12.78%.

For the compound `Cc1cccc(C)c1NC(=O)Cn1nc2c(N3CCSCC3)nc3ccccc3n2c1=O`, the Inhibition is given as -23.14%.

With `O=C(Cn1nc2c(SC3CCCCC3)nccn2c1=O)Nc1ccc(Cl)cc1F`, the Inhibition was -29.46%.

On to `O=c1c2nn(Cc3c(F)cccc3Cl)c(=O)n2ccn1-c1ccccc1`, for which the Inhibition was -4.81%.

Consider `Cc1nnc2ccc(S(=O)(=O)N(Cc3ccccc3F)c3cccc(F)c3)cn12`, for which the Inhibition is on record as -4.32%.

With `COc1ccc(CN(c2ccc(C(C)C)cc2)S(=O)(=O)c2cccn3cnnc23)cc1`, the Inhibition is listed as -7.62%.

For `Cc1cc(C)c(NC(=O)Cn2nc3c(Sc4ccccc4)nccn3c2=O)c(C)c1`, the Inhibition is listed as -6.18%.
